D2 PAM-1: positive allosteric modulators of human D2 dopamine receptor; P14416; HEK293 T-REx D2, calcium flux, EC20 dopamine potentiation; potentiation, % at 10 µM; 340,000 compounds, 0.34% hits;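 active = potentiation over 3 SD above the plate norm, cut at about 30% in these data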; also: 0% is about no effect
Target sequence (P14416 whole entry, looked up): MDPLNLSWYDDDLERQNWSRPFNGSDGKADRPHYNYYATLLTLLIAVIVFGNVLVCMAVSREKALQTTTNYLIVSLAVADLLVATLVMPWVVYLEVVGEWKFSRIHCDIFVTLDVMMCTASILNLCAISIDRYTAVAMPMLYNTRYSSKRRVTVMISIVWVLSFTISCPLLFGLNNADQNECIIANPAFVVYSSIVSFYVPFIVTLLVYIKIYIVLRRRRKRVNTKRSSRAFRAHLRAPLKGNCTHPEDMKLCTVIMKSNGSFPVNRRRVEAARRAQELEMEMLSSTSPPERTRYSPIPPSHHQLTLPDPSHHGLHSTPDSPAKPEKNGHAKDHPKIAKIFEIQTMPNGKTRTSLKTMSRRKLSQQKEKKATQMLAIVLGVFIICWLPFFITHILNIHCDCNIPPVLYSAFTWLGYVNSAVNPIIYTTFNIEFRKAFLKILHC
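Potentiation of an EC20 dopamine calcium response is measured in a force-coupled, tetracycline-inducible Hek293 Trex D2 line. Compound-only kinetic reads over 180 s flag agonists before dopamine addition.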
D2 ag-1: D2 dopamine receptor (human) agonism. P14416. HEK293 T-REx D2 cells, calcium flux agonist mode. activation, % at 2 µM. 340,000 compounds, 0.53% hits. AID 485358;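 active = activation over 3 SD above normal in the single-dose calcium agonist read, cut at about 30% in these data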; also: 0% is about no effect
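Tetracycline-induced HEK293 T-REx cells with force-coupled D2 receptor, plated overnight at 30 C, loaded with no-wash calcium dye. After a 10 s baseline, compound was pin-added and calcium flux read kinetically for 180 s; calcium rises flagged agonists.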
D2 antagonist: D2 dopamine receptor (human) antagonism | P14416 | HEK293 TREx D2 cells, calcium flux, dopamine EC80 | inhibition, % at 10 µM | 340,000 compounds, 2% hits; in the data active = inhibition above about 30%; inactive = below that, where a call was filed; also: 0% is about no effect
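Dopamine at EC80 is the agonist stimulus; test compounds precede it by 180 s. Calcium flux read kinetically in a force-coupled, inducible HEK293 T-REx D2 cell line.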
D2 ag-2: activates the human D2 dopamine receptor. activation, % (no concentration beside the values). 360,000 compounds, 0.084% hits. AID 624465. P14416. DiscoveRx PathHunter D2 beta-arrestin, luminescence, 90 min; 100% = 57 uM dopamine signal; in the data active = activation above about 40%
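DiscoveRx PathHunter D2 beta-arrestin cells (2,100/well) attached overnight, then compound-stimulated 90 min at 37 C in HBSS/10 mM HEPES/0.1% Tween-20 buffer; beta-galactosidase complementation read by luminescence after 1 h at ambient temperature. Dopamine 57 uM final (EC100) as control.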
D2 PAM-2: positive allosteric modulators of human D2 dopamine receptor. P14416. DiscoveRx D2 beta-arrestin cells, luminescence, 90 min; 100% = 57 uM dopamine signal. 360,000 compounds, 0.23% hits. AID 624464. potentiation, % (concentration not given with the values); in the data active = potentiation above about 50%
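PathHunter beta-arrestin assay in DiscoveRx D2 cells. Compounds were added with an EC20 of dopamine (50 nM final) for 90 min at 37 deg C. Luminescence was read 1 h after detection reagent, with 57 uM dopamine as the EC100 control.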
Starred values were filed as active, the others as inactive. Rows were chosen to be rich in hits. Some 2.4% of all compounds tested hit in one or more screens of this group.

How did COc1ccccc1-n1nnnc1SCc1cc2c(cc1Br)OCO2 do in these assays?
D2 PAM-1: 43*; D2 ag-1: 0; D2 antagonist: -9; D2 ag-2: -2; D2 PAM-2: -14

How did COc1ccc(S(=O)(=O)N2CCN(C3CCN(Cc4ccccc4)CC3)CC2)cc1 do in these assays?
D2 PAM-1: -4; D2 ag-1: 0; D2 antagonist: -17; D2 ag-2: -3; D2 PAM-2: -15

What do the screens show for `Cc1ccc(S(=O)(=O)NC(=O)NCCCCNC(=O)NS(=O)(=O)c2ccc(C)cc2)cc1`?
D2 PAM-1: 11; D2 ag-1: 0; D2 antagonist: -3; D2 ag-2: 0; D2 PAM-2: -2

How did Cc1ccc(C)c(CN2CCCNC2=O)c1 do in these assays?
D2 PAM-1: 7; D2 ag-1: 2; D2 antagonist: 31*; D2 ag-2: -3; D2 PAM-2: -8

Results for Cc1ccccc1OCC(=O)NNC(=O)c1cc(S(=O)(=O)N2CCOCC2)ccc1N1CCCC1 ?
D2 PAM-1: -3; D2 ag-1: 0; D2 antagonist: -7; D2 ag-2: -2; D2 PAM-2: -1

How did COc1cccc(NC(=O)c2ccc3[nH]c(C)cc(=O)c3c2)c1 do in these assays?
D2 PAM-1: 1; D2 ag-1: -1

What do the screens show for `COC(=O)C1=CN(Cc2ccc(OC)cc2)C=C(C(=O)OC)C1c1cc(OC)c(OC)c(OC)c1`?
D2 PAM-1: -3; D2 ag-1: 0; D2 antagonist: -30; D2 ag-2: 6; D2 PAM-2: -4

What do the screens show for `Cc1cc(C(=O)CN2C(=O)C(=O)N(C3CCCC3)C2=O)c(C)n1CCc1ccccc1`?
D2 PAM-1: 20; D2 ag-1: 8; D2 antagonist: -13; D2 ag-2: 0; D2 PAM-2: 10

What do the screens show for `COc1ccc(NC(=O)CN(C)C(=O)c2oc3ccccc3c2C)cc1`?
D2 PAM-1: -3; D2 ag-1: -1; D2 antagonist: 31*; D2 ag-2: -1; D2 PAM-2: -3

How did Cc1ccc(NS(=O)(=O)c2ccc3c(c2)CCC(=O)N3)cc1 do in these assays?
D2 PAM-1: -25; D2 ag-1: 1; D2 antagonist: 65*; D2 ag-2: 3; D2 PAM-2: -2

How did O=C1C=C(c2ccccc2)OC2(CCCC2)O1 do in these assays?
D2 PAM-1: 38*; D2 ag-1: 0; D2 antagonist: -2; D2 ag-2: -3; D2 PAM-2: -3

Results for CCNc1nc(NCC)nc(N(C#N)C(C)C)n1 ?
D2 PAM-1: 9; D2 ag-1: 0; D2 antagonist: 7; D2 ag-2: -2; D2 PAM-2: -2

Results for COc1cc(-c2nc(CN3CCN(c4ncccn4)CC3)c(C)o2)ccc1F ?
D2 PAM-1: -6; D2 ag-1: 31*; D2 antagonist: 1; D2 ag-2: inconclusive; D2 PAM-2: -5

How did CCCc1cc(=O)[nH]c(SCc2nc(-c3ccccc3)no2)n1 do in these assays?
D2 ag-1: -1

What do the screens show for `CCOC(=O)c1sc(=S)n(-c2ccc(C)cc2)c1SC`?
D2 PAM-1: 14; D2 ag-1: 1; D2 antagonist: 48*; D2 ag-2: -5; D2 PAM-2: -7

How did COc1ccc(-c2[nH]c(-c3cccc(OC)c3)nc2SCC(=O)NCc2ccco2)cc1 do in these assays?
D2 PAM-1: -21; D2 ag-1: -1; D2 antagonist: 39*; D2 ag-2: 0; D2 PAM-2: -6

How did O=C(NCC1CCCO1)/C(=C/c1ccccc1)NC(=O)c1ccccc1 (stereo not given) do in these assays?
D2 PAM-1: 1; D2 ag-1: 0; D2 antagonist: -14; D2 ag-2: -4; D2 PAM-2: -8

What do the screens show for `Cc1nnc(N2C(=O)c3cccc4c([N+](=O)[O-])ccc(c34)C2=O)s1`?
D2 PAM-1: -2; D2 ag-1: 2; D2 antagonist: -5; D2 ag-2: 4; D2 PAM-2: 62*

What do the screens show for `Cc1ccc(S(=O)(=O)NC(=O)NN2CCCCCC2)cc1`?
D2 PAM-1: 3; D2 ag-1: 2; D2 antagonist: 34*; D2 ag-2: -5; D2 PAM-2: -12

Results for O=C(CCCCl)N1CCc2[nH]c3ccccc3c2C1 ?
D2 PAM-1: -17; D2 ag-1: 19; D2 antagonist: 32*; D2 ag-2: 10; D2 PAM-2: -26

Results for Cn1cc(C(=O)Nc2ccccn2)c(=O)c2ccccc21 ?
D2 PAM-1: 1; D2 ag-1: 0; D2 antagonist: 7; D2 ag-2: 10; D2 PAM-2: 7

How did CCCn1c2ccccc2c2cnn(CC(=O)NCc3cc(OC)ccc3OC)c(=O)c21 do in these assays?
D2 PAM-1: 2; D2 ag-1: 0

How did CCOC(=O)c1c(NC(=O)c2noc3c2CC(C(C)(C)C)CC3)sc2c1CCCC2 (stereo not given) do in these assays?
D2 PAM-1: -5; D2 ag-1: 1

What do the screens show for `Cc1ccc(CN(C(=O)COc2ccc(Cl)c(C)c2)C2CCS(=O)(=O)C2)o1` (stereo not given)?
D2 PAM-1: -3; D2 ag-1: 3

How did O=C(COc1ccccc1Cl)Nc1ccccc1C(=O)Nc1cccc(C(=O)O)c1 do in these assays?
D2 PAM-1: -1; D2 ag-1: 0; D2 antagonist: 31*; D2 ag-2: -1; D2 PAM-2: -4

How did COc1cc2c(cc1OC)C(COc1ccc3c(C)cc(=O)oc3c1)N(C(=O)c1cc(Cl)ccc1OC)CC2 (stereo not given) do in these assays?
D2 PAM-1: 10; D2 ag-1: 0

How did CCN(CC)C(=O)NC1CC2CCCC(C1)N2Cc1ccccc1 (stereo not given) do in these assays?
D2 PAM-1: -40; D2 ag-1: 0; D2 antagonist: 92*; D2 ag-2: 3; D2 PAM-2: -35

What do the screens show for `CC1(C)CC(=O)C2=C(C1)N(c1ccc(F)cc1)C(=O)NC2(C(F)(F)F)C(F)(F)F`?
D2 PAM-1: -19; D2 ag-1: -1; D2 antagonist: 8; D2 ag-2: -1; D2 PAM-2: 8

What do the screens show for `COc1ccc(C(=O)N(Cc2ccc(N(C)C)cc2)Cc2ccco2)cc1Cl`?
D2 PAM-1: -2; D2 ag-1: 0

Results for CCOc1ccc(CCNC(=O)CCSCc2cccc(Cl)c2)cc1OCC ?
D2 PAM-1: -8; D2 ag-1: 1

Results for Cc1ccc(C)c(OCC(O)CN2CCN(CCN3C(=O)c4cccc5cccc(c45)C3=O)CC2)c1 (stereo not given) ?
D2 PAM-1: -24; D2 ag-1: -2; D2 antagonist: -24; D2 ag-2: -2; D2 PAM-2: -35

Results for Cc1cccc(NC(=O)CNC(=O)c2cccc(-n3cccc3)c2)c1C ?
D2 PAM-1: -5; D2 ag-1: 1; D2 antagonist: -7; D2 ag-2: -6; D2 PAM-2: -23

What do the screens show for `Cc1ccccc1NC(=O)c1sc(Cl)nc1-c1ccccc1`?
D2 PAM-1: -1; D2 ag-1: 0; D2 antagonist: 31*; D2 ag-2: -2; D2 PAM-2: 8

What do the screens show for `CC(C)c1ccc(-c2nnn(CCC(=O)O)n2)cc1`?
D2 PAM-1: 1; D2 ag-1: -1; D2 antagonist: 23; D2 ag-2: inconclusive; D2 PAM-2: 81*

What do the screens show for `CCOc1ccc(NC(=O)c2cccc3c(=O)c4c([nH]c23)CCCC4)cc1`?
D2 PAM-1: -3; D2 ag-1: 2

From PubChem BioAssay
